# Source: ChEMBL document CHEMBL1961873, “Compounds: GSK PKIS; Assays: Nanosyn kinase panel” (2012)
# Key:
# [1] = biological target: Protein kinase C gamma type (Homo sapiens) (UniProt P05129); settings: at 1 µM;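 note: each value is an averaged percent inhibition of the enzyme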
# [2] = biological target: T1, Protein kinase C iota type (Homo sapiens) (UniProt P41743); settings: at 0.1 µM
# T1 sequence (whole entry): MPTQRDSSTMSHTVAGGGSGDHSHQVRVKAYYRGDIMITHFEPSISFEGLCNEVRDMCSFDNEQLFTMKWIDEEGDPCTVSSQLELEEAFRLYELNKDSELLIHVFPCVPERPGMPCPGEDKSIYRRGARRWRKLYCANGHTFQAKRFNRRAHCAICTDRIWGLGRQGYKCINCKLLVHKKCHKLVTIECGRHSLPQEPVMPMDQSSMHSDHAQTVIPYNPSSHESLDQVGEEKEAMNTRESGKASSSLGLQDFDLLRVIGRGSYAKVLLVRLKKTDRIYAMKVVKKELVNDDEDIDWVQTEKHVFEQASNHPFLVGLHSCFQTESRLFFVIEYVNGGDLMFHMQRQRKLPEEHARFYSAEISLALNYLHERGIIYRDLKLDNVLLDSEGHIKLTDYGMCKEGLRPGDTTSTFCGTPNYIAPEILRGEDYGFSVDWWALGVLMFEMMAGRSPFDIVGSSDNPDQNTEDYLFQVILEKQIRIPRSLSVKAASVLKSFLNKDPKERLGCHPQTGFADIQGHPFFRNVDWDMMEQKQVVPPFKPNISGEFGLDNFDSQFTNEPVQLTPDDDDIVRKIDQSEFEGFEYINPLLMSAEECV
# [3] = biological target: T1, Protein kinase C iota type (Homo sapiens); settings: at 1 µM
# [4] = biological target: Protein kinase C theta type (Homo sapiens) (UniProt Q04759); settings: at 0.1 µM
# [5] = biological target: Protein kinase C theta type (Homo sapiens) (UniProt Q04759); settings: at 1 µM
# [6] = biological target: Protein kinase C beta type (Homo sapiens) (UniProt P05771); settings: at 0.1 µM
# [7] = biological target: Protein kinase C beta type (Homo sapiens) (UniProt P05771); settings: at 1 µM
# [8] = biological target: T2, Serine/threonine-protein kinase D1 (Homo sapiens) (UniProt Q15139); settings: at 0.1 µM
# T2 sequence (whole entry): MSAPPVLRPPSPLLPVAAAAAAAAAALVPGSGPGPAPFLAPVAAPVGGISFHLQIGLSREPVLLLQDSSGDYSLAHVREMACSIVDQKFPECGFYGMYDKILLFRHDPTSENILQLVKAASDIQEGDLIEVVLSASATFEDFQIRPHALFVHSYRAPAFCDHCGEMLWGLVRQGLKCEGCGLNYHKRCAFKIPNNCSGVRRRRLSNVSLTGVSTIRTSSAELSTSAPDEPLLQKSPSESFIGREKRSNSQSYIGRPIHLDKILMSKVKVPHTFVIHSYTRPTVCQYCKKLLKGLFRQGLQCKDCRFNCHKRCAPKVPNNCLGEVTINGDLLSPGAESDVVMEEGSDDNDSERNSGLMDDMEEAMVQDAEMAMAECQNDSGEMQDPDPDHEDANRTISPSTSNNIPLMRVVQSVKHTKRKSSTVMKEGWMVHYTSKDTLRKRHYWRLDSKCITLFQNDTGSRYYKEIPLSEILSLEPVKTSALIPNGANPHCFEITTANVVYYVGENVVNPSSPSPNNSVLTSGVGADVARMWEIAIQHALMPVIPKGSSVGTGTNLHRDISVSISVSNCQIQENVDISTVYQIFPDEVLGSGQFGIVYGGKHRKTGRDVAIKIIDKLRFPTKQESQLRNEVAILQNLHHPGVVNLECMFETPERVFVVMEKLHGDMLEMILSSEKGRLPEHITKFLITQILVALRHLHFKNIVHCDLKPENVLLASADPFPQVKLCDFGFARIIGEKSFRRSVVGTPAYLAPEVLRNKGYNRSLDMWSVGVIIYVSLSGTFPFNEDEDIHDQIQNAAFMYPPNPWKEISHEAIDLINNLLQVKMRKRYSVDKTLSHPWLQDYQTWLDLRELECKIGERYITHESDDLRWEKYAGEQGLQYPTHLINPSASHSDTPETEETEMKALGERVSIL
# [9] = biological target: T2, Serine/threonine-protein kinase D1 (Homo sapiens); settings: at 1 µM
# [10] = biological target: T3, Serine/threonine-protein kinase D2 (Homo sapiens) (UniProt Q9BZL6); settings: at 0.1 µM
# T3 sequence (whole entry): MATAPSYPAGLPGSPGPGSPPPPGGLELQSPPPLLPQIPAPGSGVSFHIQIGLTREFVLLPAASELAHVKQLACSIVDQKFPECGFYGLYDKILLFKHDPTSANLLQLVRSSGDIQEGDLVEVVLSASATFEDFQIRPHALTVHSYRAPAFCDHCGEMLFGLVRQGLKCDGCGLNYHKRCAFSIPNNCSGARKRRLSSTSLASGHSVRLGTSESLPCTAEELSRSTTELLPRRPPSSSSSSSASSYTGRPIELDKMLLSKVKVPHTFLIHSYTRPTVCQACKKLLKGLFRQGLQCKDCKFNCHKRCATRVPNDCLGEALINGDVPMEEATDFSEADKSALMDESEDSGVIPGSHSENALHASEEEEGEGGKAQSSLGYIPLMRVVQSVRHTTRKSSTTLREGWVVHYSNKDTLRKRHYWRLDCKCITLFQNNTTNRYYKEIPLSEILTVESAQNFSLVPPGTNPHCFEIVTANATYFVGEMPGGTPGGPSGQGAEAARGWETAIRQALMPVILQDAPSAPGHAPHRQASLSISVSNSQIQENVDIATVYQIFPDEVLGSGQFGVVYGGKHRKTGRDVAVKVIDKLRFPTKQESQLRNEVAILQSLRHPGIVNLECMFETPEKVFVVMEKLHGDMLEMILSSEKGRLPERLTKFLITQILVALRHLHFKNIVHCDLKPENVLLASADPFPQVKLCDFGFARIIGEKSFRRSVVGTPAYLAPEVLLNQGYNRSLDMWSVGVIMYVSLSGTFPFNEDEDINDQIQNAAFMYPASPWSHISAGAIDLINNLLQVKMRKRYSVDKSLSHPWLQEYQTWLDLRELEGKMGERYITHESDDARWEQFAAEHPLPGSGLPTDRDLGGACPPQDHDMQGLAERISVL
# [11] = biological target: T3, Serine/threonine-protein kinase D2 (Homo sapiens); settings: at 1 µM
# [12] = biological target: T4, Serine/threonine-protein kinase D3 (Homo sapiens) (UniProt O94806); settings: at 0.1 µM
# T4 sequence (whole entry): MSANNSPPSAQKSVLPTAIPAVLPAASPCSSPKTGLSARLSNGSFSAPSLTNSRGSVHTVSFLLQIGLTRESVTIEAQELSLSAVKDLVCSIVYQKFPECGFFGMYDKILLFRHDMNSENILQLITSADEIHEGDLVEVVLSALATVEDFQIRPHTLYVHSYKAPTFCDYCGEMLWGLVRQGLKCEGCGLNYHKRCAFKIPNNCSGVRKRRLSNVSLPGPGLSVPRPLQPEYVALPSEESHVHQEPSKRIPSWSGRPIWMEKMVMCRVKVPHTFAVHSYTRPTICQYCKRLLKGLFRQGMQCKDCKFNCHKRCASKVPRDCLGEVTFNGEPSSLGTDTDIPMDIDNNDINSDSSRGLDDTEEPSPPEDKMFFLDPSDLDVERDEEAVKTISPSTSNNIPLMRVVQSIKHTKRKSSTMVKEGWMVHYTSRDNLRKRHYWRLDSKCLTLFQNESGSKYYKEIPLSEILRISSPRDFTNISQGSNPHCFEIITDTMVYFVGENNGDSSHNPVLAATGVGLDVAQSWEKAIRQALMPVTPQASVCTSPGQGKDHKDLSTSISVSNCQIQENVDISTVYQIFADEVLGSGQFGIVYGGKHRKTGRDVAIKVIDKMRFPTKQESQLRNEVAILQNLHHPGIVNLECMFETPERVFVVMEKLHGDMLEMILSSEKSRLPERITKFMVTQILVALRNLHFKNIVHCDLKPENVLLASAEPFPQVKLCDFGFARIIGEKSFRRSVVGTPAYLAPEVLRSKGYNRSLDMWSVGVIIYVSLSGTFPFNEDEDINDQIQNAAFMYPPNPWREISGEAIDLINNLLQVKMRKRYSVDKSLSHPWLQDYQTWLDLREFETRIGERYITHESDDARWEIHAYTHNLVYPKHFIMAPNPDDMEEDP
# [13] = biological target: T4, Serine/threonine-protein kinase D3 (Homo sapiens); settings: at 1 µM
# [14] = biological target: T5, cGMP-dependent protein kinase 1 (Homo sapiens) (UniProt Q13976); settings: at 0.1 µM
# T5 sequence (whole entry): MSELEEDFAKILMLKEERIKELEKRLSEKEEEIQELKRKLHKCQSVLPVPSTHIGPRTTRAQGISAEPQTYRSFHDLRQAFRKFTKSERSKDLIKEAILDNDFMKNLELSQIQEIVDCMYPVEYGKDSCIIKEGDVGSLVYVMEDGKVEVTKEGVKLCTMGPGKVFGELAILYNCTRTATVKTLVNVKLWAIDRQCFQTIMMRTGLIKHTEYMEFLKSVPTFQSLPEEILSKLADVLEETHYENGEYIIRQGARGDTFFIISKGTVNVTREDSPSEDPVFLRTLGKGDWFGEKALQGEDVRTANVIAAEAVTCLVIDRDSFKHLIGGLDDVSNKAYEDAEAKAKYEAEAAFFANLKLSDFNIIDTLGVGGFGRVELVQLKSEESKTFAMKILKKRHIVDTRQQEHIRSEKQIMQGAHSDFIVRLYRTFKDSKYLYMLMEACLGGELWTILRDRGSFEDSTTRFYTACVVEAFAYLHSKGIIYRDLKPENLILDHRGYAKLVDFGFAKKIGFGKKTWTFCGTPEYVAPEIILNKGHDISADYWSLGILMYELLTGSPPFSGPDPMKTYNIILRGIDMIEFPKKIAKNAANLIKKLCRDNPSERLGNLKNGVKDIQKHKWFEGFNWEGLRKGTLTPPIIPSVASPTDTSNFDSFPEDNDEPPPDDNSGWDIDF
# [15] = biological target: T5, cGMP-dependent protein kinase 1 (Homo sapiens); settings: at 1 µM
# [16] = biological target: T6, cGMP-dependent protein kinase 2 (Homo sapiens) (UniProt Q13237); settings: at 0.1 µM
# T6 sequence (whole entry): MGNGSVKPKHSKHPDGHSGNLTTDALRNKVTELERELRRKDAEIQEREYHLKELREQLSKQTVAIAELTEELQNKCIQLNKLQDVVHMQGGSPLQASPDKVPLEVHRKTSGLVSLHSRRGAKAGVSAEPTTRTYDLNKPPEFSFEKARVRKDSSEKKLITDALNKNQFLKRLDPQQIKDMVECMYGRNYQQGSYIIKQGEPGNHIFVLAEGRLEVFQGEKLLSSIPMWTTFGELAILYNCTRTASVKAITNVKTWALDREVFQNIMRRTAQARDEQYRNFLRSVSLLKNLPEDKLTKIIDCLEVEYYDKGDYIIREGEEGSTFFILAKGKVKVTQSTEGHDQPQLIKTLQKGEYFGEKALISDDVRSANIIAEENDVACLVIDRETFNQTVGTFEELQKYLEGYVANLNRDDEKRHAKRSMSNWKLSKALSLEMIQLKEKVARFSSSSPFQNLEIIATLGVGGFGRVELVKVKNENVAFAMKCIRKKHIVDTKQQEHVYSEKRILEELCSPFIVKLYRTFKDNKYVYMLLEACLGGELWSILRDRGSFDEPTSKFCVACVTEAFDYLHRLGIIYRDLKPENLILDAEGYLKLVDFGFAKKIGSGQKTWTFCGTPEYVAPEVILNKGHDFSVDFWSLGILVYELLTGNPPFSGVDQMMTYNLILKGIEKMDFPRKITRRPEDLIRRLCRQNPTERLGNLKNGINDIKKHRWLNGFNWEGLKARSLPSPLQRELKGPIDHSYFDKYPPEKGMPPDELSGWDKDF
# [17] = biological target: T6, cGMP-dependent protein kinase 2 (Homo sapiens); settings: at 1 µM
# [18] = biological target: T7, cAMP-dependent protein kinase catalytic subunit PRKX (Homo sapiens) (UniProt P51817); settings: at 0.1 µM
# T7 sequence (whole entry): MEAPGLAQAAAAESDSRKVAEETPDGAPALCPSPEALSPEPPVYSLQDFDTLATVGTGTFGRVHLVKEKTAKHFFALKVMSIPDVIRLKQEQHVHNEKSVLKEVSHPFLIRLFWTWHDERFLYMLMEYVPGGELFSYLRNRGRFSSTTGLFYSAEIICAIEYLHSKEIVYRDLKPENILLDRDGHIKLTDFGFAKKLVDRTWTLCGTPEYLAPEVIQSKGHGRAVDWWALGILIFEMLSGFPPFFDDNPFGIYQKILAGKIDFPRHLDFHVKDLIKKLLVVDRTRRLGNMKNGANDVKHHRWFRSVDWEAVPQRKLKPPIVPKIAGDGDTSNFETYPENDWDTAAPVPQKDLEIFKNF
# [19] = biological target: T7, cAMP-dependent protein kinase catalytic subunit PRKX (Homo sapiens); settings: at 1 µM
# [20] = biological target: Rho-associated protein kinase 1 (Homo sapiens) (UniProt Q13464); settings: at 0.1 µM;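 note: values are mean percent inhibition of ROCK1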
# Rho-associated protein kinase 1 (Homo sapiens), sequence (Q13464 2-1354 limits assumed): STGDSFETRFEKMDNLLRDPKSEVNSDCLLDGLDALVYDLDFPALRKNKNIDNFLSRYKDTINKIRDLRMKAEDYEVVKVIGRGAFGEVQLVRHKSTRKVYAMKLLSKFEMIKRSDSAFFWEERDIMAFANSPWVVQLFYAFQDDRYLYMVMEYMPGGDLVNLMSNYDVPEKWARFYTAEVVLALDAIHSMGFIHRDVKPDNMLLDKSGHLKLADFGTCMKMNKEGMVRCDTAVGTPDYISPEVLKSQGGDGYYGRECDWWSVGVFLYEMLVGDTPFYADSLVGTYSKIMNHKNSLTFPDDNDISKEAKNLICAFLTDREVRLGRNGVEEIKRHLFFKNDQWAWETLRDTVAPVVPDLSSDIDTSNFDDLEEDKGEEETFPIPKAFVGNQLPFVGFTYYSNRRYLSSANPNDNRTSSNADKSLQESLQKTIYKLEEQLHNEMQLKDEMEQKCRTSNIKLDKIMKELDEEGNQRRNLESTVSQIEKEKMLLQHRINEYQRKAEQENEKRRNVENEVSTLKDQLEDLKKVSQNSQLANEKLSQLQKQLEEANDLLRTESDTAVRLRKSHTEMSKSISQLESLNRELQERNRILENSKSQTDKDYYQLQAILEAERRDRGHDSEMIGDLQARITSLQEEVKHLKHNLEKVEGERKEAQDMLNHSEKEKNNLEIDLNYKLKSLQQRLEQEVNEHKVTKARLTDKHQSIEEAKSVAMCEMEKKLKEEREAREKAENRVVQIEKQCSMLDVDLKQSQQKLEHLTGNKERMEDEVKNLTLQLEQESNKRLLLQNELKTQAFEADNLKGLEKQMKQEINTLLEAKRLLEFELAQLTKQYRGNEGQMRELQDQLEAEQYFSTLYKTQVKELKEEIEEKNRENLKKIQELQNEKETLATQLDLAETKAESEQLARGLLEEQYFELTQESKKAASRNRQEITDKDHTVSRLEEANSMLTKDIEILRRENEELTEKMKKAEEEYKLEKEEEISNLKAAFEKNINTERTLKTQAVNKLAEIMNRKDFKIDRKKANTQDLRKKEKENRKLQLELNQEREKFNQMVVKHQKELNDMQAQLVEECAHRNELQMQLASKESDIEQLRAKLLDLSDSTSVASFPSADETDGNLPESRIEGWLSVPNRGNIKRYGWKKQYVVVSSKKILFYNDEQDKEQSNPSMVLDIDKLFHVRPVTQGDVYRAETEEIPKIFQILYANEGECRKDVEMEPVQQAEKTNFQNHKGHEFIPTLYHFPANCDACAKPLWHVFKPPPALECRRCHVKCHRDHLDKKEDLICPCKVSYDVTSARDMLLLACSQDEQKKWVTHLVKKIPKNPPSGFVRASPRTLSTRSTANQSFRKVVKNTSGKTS
# Protein kinase C beta type (Homo sapiens), sequence (P05771 2-671 limits assumed): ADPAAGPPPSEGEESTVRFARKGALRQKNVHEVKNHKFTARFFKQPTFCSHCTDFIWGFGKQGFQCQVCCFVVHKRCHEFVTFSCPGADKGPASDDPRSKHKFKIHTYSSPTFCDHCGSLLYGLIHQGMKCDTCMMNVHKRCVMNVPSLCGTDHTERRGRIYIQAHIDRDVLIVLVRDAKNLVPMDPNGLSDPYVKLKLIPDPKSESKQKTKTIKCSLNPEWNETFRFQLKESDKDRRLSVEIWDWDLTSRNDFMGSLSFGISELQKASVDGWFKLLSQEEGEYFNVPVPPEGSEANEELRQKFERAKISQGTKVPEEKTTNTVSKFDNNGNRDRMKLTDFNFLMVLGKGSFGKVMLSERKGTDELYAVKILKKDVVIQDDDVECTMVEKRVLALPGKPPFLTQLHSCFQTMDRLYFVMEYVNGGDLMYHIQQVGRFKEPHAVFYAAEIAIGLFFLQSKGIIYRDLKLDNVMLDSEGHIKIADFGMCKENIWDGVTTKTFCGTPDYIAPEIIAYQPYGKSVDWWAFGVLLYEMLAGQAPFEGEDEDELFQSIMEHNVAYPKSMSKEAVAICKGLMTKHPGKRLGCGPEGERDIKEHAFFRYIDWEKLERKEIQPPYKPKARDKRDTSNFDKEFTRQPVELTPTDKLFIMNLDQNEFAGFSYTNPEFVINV
# Protein kinase C theta type (Homo sapiens), sequence (Q04759 whole entry, looked up): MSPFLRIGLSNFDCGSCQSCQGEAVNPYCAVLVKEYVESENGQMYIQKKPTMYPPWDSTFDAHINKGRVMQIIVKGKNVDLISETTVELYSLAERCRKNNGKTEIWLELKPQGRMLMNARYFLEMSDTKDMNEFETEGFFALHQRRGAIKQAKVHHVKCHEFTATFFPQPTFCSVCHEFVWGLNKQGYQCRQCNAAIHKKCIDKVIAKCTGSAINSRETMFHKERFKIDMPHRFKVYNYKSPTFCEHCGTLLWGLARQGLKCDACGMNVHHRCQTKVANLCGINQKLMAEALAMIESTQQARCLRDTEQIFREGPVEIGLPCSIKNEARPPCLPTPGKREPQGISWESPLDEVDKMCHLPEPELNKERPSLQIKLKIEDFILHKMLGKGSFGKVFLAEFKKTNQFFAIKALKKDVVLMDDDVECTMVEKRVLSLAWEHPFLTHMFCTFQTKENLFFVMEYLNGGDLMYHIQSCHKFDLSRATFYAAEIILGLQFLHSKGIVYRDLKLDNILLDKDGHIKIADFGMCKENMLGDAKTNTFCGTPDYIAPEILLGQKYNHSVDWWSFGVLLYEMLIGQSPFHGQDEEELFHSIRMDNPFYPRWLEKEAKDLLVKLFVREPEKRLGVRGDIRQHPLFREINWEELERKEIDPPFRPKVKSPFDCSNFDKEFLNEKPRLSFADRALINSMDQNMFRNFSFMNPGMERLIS
Structure (SMILES),inhibition [1] [%],inhibition [2] [%],inhibition [3] [%],inhibition [4] [%],inhibition [5] [%],inhibition [6] [%],inhibition [7] [%],inhibition [8] [%],inhibition [9] [%],inhibition [10] [%],inhibition [11] [%],inhibition [12] [%],inhibition [13] [%],inhibition [14] [%],inhibition [15] [%],inhibition [16] [%],inhibition [17] [%],inhibition [18] [%],inhibition [19] [%],inhibition [20] [%]
COC(=O)Nc1nc2cc(Oc3ccc(NC(=O)Nc4cccc(C(=O)O)c4)cc3)ccc2[nH]1,-0.24,0.47,-1.28,0.18,2.02,-0.5,0.44,-1.35,-1.96,-3.05,-1.55,-2.32,-3.85,-0.28,2.77,1.1,0.86,0.76,1.8,0.24
COC(=O)Nc1nc2cc(Oc3cccc(NC(=O)Nc4cc(C(F)(F)F)ccc4F)c3)ccc2[nH]1,2.09,-0.71,-0.55,-0.27,-0.91,3.01,1.79,0.22,1.03,0.66,1.8,0.2,2.71,2.33,2.11,1.2,6.47,0.81,2.2,-0.55
CCn1c(-c2nonc2N)nc2cnc(Oc3cccc(NC(=O)c4ccc(OCCN5CCOCC5)cc4)c3)cc21,55,23.4,64.9,20,67.4,11.6,42.4,2.46,3.36,3.04,4.52,2.2,2.69,60.5,76.6,27.3,66.3,18.6,63.1,
